According to PubChem BioAssay (NCATS):
Records with an inconclusive call do not appear. A number with no mark means an inactive call. Calls of active or inactive are those of the source. Calls come from the whole dose curve; as a rule, active = well fitted inhibition curve with a large enough effect; inconclusive = small, poorly fitted or top-dose-only effect; inactive = flat fitted curve, though single readings scatter.

What was measured:
CRL-7250 = normal cell line; assay: Cytotoxic Profiling of Annotated Libraries Using Quantitative High-Throughput Screening (AID 1296008); settings: Five cell lines viability, CellTiter-Glo ATP luminescence, 48-72 h; max response: active compounds read low; note: potency is the fitted concentration of half-maximal effect; for max response: % is set by controls: 0 for no effect and ±100 for the full control effect
Method in brief: (§1)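 Compounds were pin-transferred onto cells and incubated 48 or 72 hr at 37 degree Celsius, 95% humidity. CellTiter-Glo was added, plates sat 10 min at room temperature, then ATP-coupled luminescence was imaged as the viability read-out.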

HEK293 = assay: as above; settings: Five cell lines viability, CellTiter-Glo ATP luminescence, 48-72 h; max response: active compounds read low
Method in brief: as §1

HaCat [1] = assay: as above; settings: Five cell lines viability, CellTiter-Glo ATP luminescence, 48-72 h; max response: active compounds read low
Method in brief: as §1

KB-3-1 = assay: as above; settings: Five cell lines viability, CellTiter-Glo ATP luminescence, 48-72 h; max response: active compounds read low
Method in brief: as §1

NIH3T3 = assay: as above; settings: Five cell lines viability, CellTiter-Glo ATP luminescence, 48-72 h; max response: active compounds read low
Method in brief: as §1

HACAT [2] = assay: qHTS assay to identify novel small-molecules to repurpose for Merkel cell carcinoma treatment (AID 1296009); settings: MCC and control cell lines, CellTiter-Glo viability, 72 h; at 44.8 µM (top of the series) unless noted
Method in brief: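 qHTS format: cells treated with library compounds in DMSO across 8 (NPC) or 11 (MIPE) concentrations. Readout after 72 hr at 37 degree celsius was CellTiter-Glo luminescence.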
Note: nearly all actives have a fitted effect of over 60% in size.

Row | Compound | max response (CRL-7250) | max response (HEK293) | outcome (HaCat [1]) | max response (KB-3-1) | max response (NIH3T3) | outcome (HACAT [2]) | outcome (CRL-7250) | outcome (KB-3-1) | Potency (HEK293) | outcome (NIH3T3)
1 | CC1OC(O[C@H]2CC[C@@]3(C)C(CC[C@]4(C)C3CC=C3C5CC(C)(C)CC[C@]5(C(=O)OC5OC(CO)C(OC6OCC(OC7OCC(O)C(O)C7O)C(O)C6O)C(O)C5O)CC[C@]34C)C2(C)C)C(O)C(O)C1OC1OC(CO)C(O)C(OC2OC(CO)C(O)C(O)C2O)C1O (stereo partly drawn) | -2.46% | -5.73% | inactive | 2.43% | -1.17% | inactive [at 9.27 µM] |  |  |  | 
2 | CC(=O)OC1CC(=O)C2(C)C3CC4=C(OC(C)CC4=O)OC3(C)CCC2C1(C)C (stereo not drawn) |  | 2.23% | inactive |  | 1.19% | inactive [at 17.4 µM] | inactive | inactive |  | 
3 | O=c1[nH]ccc2nc(-c3ccc(CN4CCC(c5nc(-c6ccccn6)n[nH]5)CC4)cc3)c(-c3ccccc3)cc12 |  |  | inactive | -16.7% |  | inactive | inactive |  | 5.17 µM (active) | inactive
4 | CC1=CC(=O)CC(C)(C)C1CO[C@@H]1O[C@H](CO)[C@@H](O)[C@H](O)[C@H]1O (stereo partly drawn) | -5.79% | -1.36% | inactive | 7.69% | -1.71% | inactive |  |  |  | 
5 | COc1ccc(C2OCC3C(c4cc(OC)c5c(c4)OCO5)OCC23)cc1OC (stereo not drawn) | 3.22% | 1.08% | inactive | -4.07% |  | inactive [at 17.4 µM] |  |  |  | inactive
6 | COc1c(C)c(OCC=C(C)C)cc2c1CNC2=O | -2.67% | -5.13% | inactive | -3.05% | -2.21% | inactive |  |  |  | 
7 | COC(=O)C1=CO[C@@H](O[C@@H]2O[C@H](CO)[C@@H](O)[C@H](O)[C@H]2O)[C@@H]2C(CO)=CC[C@H]12 | 3.17% | -17.4% | inactive |  | -0.343% | inactive |  | inactive |  | 
8 | COC(=O)C1=C[C@@H](O)[C@@H](O)[C@H](O[C@@H]2O[C@H](CO)[C@@H](O)[C@H](O)[C@H]2OC(=O)/C=C/c2ccccc2)C1 | -2.62% | -6.26% | inactive | -5.3% | -1.73% | inactive [at 17.4 µM] |  |  |  | 
9 | CCC(C)/C=C(C)/C=C/C(=O)C1CCC(O)C(C)(O)C1=O (stereo not drawn) | 4.93% | 0.989% | inactive | 9.09% |  | inactive |  |  |  | inactive
10 | CC1CCCCCCCc2cc(O)cc(O)c2C(=O)O1 (stereo not drawn) |  | 0.839% | inactive |  | 0.752% | inactive | inactive | inactive |  | 
11 | CN1CCN(C(=O)c2cc3cc(Cl)ccc3[nH]2)CC1 | -2.46% | -8.86% | inactive | -0.0663% |  | inactive |  |  |  | inactive
12 | C/C=C/C(=O)OC1/C=C/C(O)C(OC(C)=O)CCC(=O)OC1C (stereo not drawn) | -1.17% | 3.73% | inactive | -2.1% |  | inactive |  |  |  | inactive
13 | COc1c2cc(c(O[C@@H]3O[C@H](CO)[C@@H](O)[C@H](O)[C@H]3O)c1OC)CCCCC(O)CCc1ccc(O)c-2c1 (stereo partly drawn) | 0.579% | -2.25% | inactive |  | 1.47% | inactive [at 17.4 µM] |  | inactive |  | 
14 | CCC/C=C/C=C/C1CC(O)C(O)C(=O)C1CO (stereo not drawn) |  | -5.36% | inactive |  |  | inactive | inactive | inactive |  | inactive
15 | N#CN1CCC[C@@H](n2nc(-c3ccc(Oc4ccc(F)cc4F)cc3)c(C(N)=O)c2N)C1 | -1.33% | -4.05% | inactive |  | 1.04% | inactive |  | inactive |  | 
16 | C/C=C1/CC2C(=O)Nc3cc(O)c(OC)cc3C(=O)N2C1 (stereo not drawn) | -13.4% | 2.7% | inactive | 9.54% |  | inactive |  |  |  | inactive
17 | COC(=O)C1=CO[C@@H](O[C@@H]2O[C@H](CO)[C@@H](O)[C@H](O)[C@H]2O)[C@@H]2C(C)CC(=O)[C@]12O (stereo partly drawn) | 4.9% | -0.581% | inactive | 1.82% |  | inactive [at 17.4 µM] |  |  |  | inactive
18 | C[C@@H]1CC[C@]2(C(=O)O)CC[C@]3(C)C(=CCC4[C@@]5(C)C[C@@H](O)[C@H](O)[C@@](C)(CO)C5CC[C@]43C)C2[C@H]1C (stereo partly drawn) | -10.8% | 4.76% | inactive | 3.75% |  | inactive [at 17.4 µM] |  |  |  | inactive
19 | CC(C)CC(=O)NCCn1cc(C(=O)O)c(=O)cc1C(O)c1ccccc1 (stereo not drawn) |  | -11.3% | inactive |  | 3.17% | inactive | inactive | inactive |  | 
20 | CC1=C[C@H]2[C@@H](CC1=O)[C@H](C)C[C@H](O)[C@H]2C(C)C | -22.7% | -24.5% | inactive | -6.12% | -7.42% | inactive |  |  |  | 
21 | CC1=C(C)C(=O)OC(C(C)C2C(O)CC3C4C5OC5C5(O)CC(OC6OC(CO)C(OC7OC(C)C(O)C(O)C7O)C(O)C6O)CC(O)C5(C)C4CCC32C)C1 (stereo not drawn) | -10% | -3.17% | inactive | 2.34% | 0.724% | inactive [at 17.4 µM] |  |  |  | 
22 | CC1(C)CC(NC(=O)C(=O)Nc2ccc(Cl)cc2)CC(C)(C)N1 | -5.64% | -2.65% | inactive | 4.82% |  | inactive |  |  |  | inactive
23 | O=C(O)Cc1cn([C@@H]2OC[C@@H](O[C@@H]3O[C@H](CO)[C@@H](O)[C@H](O)[C@H]3O)[C@H](O)[C@H]2O[C@@H]2O[C@H](CO)[C@@H](O)[C@H](O)[C@H]2O)c2ccccc12 | -0.703% | 2.5% | inactive | 5.94% |  | inactive [at 17.4 µM] |  |  |  | inactive
24 | COc1cc(O)cc(C)c1C(=O)O[C@H]1[C@@H](O)[C@@H](n2ccc(=O)[nH]c2=O)O[C@@H]1CO | -0.148% | -4.61% | inactive | -0.769% |  | inactive [at 17.4 µM] |  |  |  | inactive
25 | CC1(C)C[C@H](O)C[C@@]2(C)[C@H]1[C@H](O)C=C1COC(=O)[C@@]12O |  | 2.99% | inactive |  |  | inactive | inactive | inactive |  | inactive
26 | CC(C)=CCC/C(C)=C/CO[C@@H]1O[C@H](CO[C@@H]2OC[C@](O)(CO)[C@H]2O)[C@@H](O)[C@H](O)[C@H]1O | 2.57% | -12.6% | inactive |  |  | inactive [at 17.4 µM] |  | inactive |  | inactive
27 | CC1(C)CC[C@]2(C(=O)O[C@@H]3O[C@H](CO)[C@@H](O)[C@H](O)[C@H]3O)CC[C@]3(C)C(=CCC4[C@@]5(C)C[C@H](O)[C@H](O[C@@H]6OC[C@@H](O)[C@H](O)[C@H]6O)[C@@](C)(CO)C5CC[C@]43C)C2C1 (stereo partly drawn) | -3.53% | -6.93% | inactive | 9.53% |  | inactive [at 9.27 µM] |  |  |  | inactive
28 | C[C@@H]1O[C@@H](OC(=O)Cc2ccccc2)[C@H](O)[C@H](O)[C@H]1O | 2.73% | -2.15% | inactive | 6.7% |  | inactive |  |  |  | inactive
